miR122 inh: miR-122 sensor activation; Huh7 psiCHECK-miR122 Renilla luciferase sensor, 48 h; activation, % at 12.5 µM; 0.14% of 340,000 active;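 active means mean activation of 30% or more, with every replicate also reaching 30%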;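 further: 0% = median of neutral control wells and 100% = median of positive control wells; higher luciferase signal means stronger suppression of miR-122 activity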
An asterisk follows results filed as active. The full list was thinned out, with hits kept by preference.

SMILES	miR122 inh
CCCNC(=O)N(C)C[C@H]1Oc2ncc(C#CCC(C)C)cc2C(=O)N([C@H](C)CO)C[C@@H]1C	-2
OCc1ccc(-c2nn(Cc3ccccc3)c3ccccc23)o1	54*
C[C@H]1CN([C@@H](C)CO)S(=O)(=O)c2ccc(-c3cccc(C#N)c3)cc2O[C@@H]1CN(C)C(=O)c1ccccc1	-2
C[C@@H]1CN([C@@H](C)CO)C(=O)c2cc(C#Cc3ccccn3)cnc2O[C@H]1CN(C)Cc1cncnc1	6
Cc1c(NC(=O)NC2CCCCC2)cccc1[N+](=O)[O-]	-157
COCC(=O)Nc1ccc2c(c1)C(=O)N(C)C[C@H](OC)[C@H](C)CN(C(=O)COC)[C@@H](C)CO2	-2
C[C@H](CO)N1C[C@H](C)[C@@H](CN(C)Cc2cncnc2)Oc2cc(-c3cncnc3)ccc2S1(=O)=O	5
Cc1ccc(S(=O)(=O)N(C)C[C@@H]2Oc3cc(C#CC4CCCC4)ccc3S(=O)(=O)N([C@@H](C)CO)C[C@@H]2C)cc1	-29

Compound activity from PubChem.
